Among the data in PubChem BioAssay (NCATS) are Potency and activity change, negative = cytotoxicity values, retold here.

Records with an inconclusive call do not appear. Entries that show only a call come without a potency. A number with no mark means an inactive call. Calls of active or inactive are those of the source. Calls follow the shape of the full dose curve. Numbered stars: 1 amine (or outer) side, 2 acyl side, 3 side chain; on linkers, the order of the positions; unused ones are H or OH. Bridge positions count the residues as written; N and C are the ends. Square brackets hold non-standard residues; d marks the D form. Peptide text beside a SMILES is read from it. I, II: the chains in the order shown. Actinocin(9to1) = Cc1c2oc3c(C)ccc(C(=O)[*:1])c3nc-2c(C(=O)[*:2])c(N)c1=O; NMeV = CN[C@H](C(=O)O)C(C)C; Sar = CNCC(=O)O
Potency is read from the fitted curve at half-maximal effect.

A short description of the test: Cytotoxicity counterscreen for inhibitors of SARS-CoV-2 cell entry (AID 1645845). Also: nearly all actives have a fitted effect of over 50% in size. To be noted: cell viability (SARS-CoV-2 entry assay cells); series mostly up to 57.1 µM. The source says:
Assay Provider: Wei Zheng, Ph.D.
National Center for Advancing Translational Sciences, National Institute of Health, Rockville, MD.
SARS-CoV-2 spike protein, within the viral envelope, mediates viral attachment and infection of host cells. The SARS-CoV-2 spike protein specifically binds to the host receptor ACE2 (Angiotensin-converting enzyme 2). This interaction promotes endocytosis of the viral particle, additional events lead to viral-host cell membrane fusion and release of the viral contents, allowing viral replication.
While SARS-CoV-2 requires BSL-3 facilities for live virus work, pseudo-typed partices (PP) that incorporate SARS-CoV-2 spike proteins without replication elements could facilitate studies on viral entry mechanisms in a BSL-2 setting. This PP cell entry assay could also enable screening of small molecule compound libraries in BSL-2 setting to identify inhibitors of SARS-CoV-2 cell entry. To eliminate false positive compounds, ATP content cytotoxicity assay was screened in the same cell line.
SEQUENCE No. (e.g., 1, 2, 3, etc.); […] (e.g., Cells, Incubation, Reagent, etc.); VALUE and DESCRIPTION.
1. Cells. Seed 1500 HEK293-ACE2 cells (Expi293F with stable expression of human ACE2) in 2 uL/well media (DMEM, 10% FBS, 1x L-glutamine, 1x Pen/Strep, 1 ug/ml puromycin) in white 1536-well assay plates (Greiner #782073).
2. Incubation. Incubate at 37 C with 5% CO2 overnight (~16 h).
3. Compounds. Dispense 23 nL/well compounds in DMSO via pin transfer.
4. Incubation. Incubate for 1 h at 37C 5% CO2.
5. Reagent. Dispense 2 uL/well of media (DMEM, 10% FBS, 1x L-glutamine, 1x Pen/Strep, 1 ug/ml puromycin).
6. Incubation. Incubate at for 48h at 37C 5% CO2
7. Reagent. Dispense 4 uL/well of ATPLite 1step luminescence assay reagent (PerkinElmer #6016739).
8. Incubation. Incubate for 15 min at room temperature.
9. Detection. Read luminescence signal (Viewlux plate reader, PerkinElmer). Data was normalized with wells containing cells as 100%, and wells without cells (media only control) as 0%.
A general note: The purpose of a counterscreen is to sort out artefacts and off-target activity.
Consider `NC(=Nc1ccccc1)Nc1ccccc1`, for which the Potency entry is “inactive”.

For the compound `CN(N=O)C(=O)N[C@@H]1[C@@H](O)[C@H](O)[C@@H](CO)O[C@@H]1O`, the Potency entry is “inactive”. Take `COc1cc2c(N3CCN(C(=O)Nc4ccc(OC(C)C)cc4)CC3)ncnc2cc1OCCCN1CCCCC1`: the Potency entry is “inactive”. Turning to `Nc1[nH]c(=O)ncc1F`, the Potency entry was “inactive”. For `Nc1nc(N)c2nc(-c3ccccc3)c(N)nc2n1`, the Potency entry is “inactive”. Still for that read-out and setting: in the case of `OCCN1CCN(CCCN2c3ccccc3Sc3ccc(Cl)cc32)CC1` it was 28.2 µM (active); in that of `COC(=O)CCc1ccc(OCC(O)CNC(C)C)cc1` (stereo not given), “inactive”.

`CN1CCC[C@@H]1Cc1c[nH]c2ccc(CCS(=O)(=O)c3ccccc3)cc12`: the Potency result is “inactive”. The same measure, in the same setting: the same measure for `OC(CCN1CCCC1)(c1ccccc1)C1CCCCC1` (stereo not given): “inactive”; for `C#CCN(C)[C@H](C)Cc1ccccc1`: “inactive”. With `COC(=O)C(c1ccccc1Cl)N1CCc2sccc2C1` (stereo not given), the Potency result was “inactive”. The same measure, in the same setting: the same measure for `CCC(C)(C)C(=O)O[C@H]1C[C@@H](C)C=C2C=C[C@H](C)[C@H](CC[C@@H]3C[C@@H](O)CC(=O)O3)[C@H]21`: “inactive”; for `Oc1cccc2cccnc12`: “inactive”; for `C[C@@H]1CC(=O)NN=C1c1ccc(NN=C(C#N)C#N)cc1`: “inactive”. As for `CC1(C)S[C@@H]2[C@H](NC(=O)[C@H](N)c3ccccc3)C(=O)N2[C@H]1C(=O)O`, the Potency result is “inactive”.

For the compound `O=C(O)CCNC(=O)c1ccc(N=Nc2ccc(O)c(C(=O)O)c2)cc1`, the Potency entry was “inactive”. `CN(C)[C@@H]1C(=O)C(C(N)=O)=C(O)[C@@]2(O)C(=O)C3=C(O)c4c(O)cccc4[C@@](C)(O)[C@H]3C[C@@H]12`: the Potency entry is “inactive”.

Regarding `CCOc1ccc2ccccc2c1C(=O)N[C@@H]1C(=O)N2[C@@H]1SC(C)(C)[C@@H]2C(=O)O`, the Potency entry was “inactive”.

Turning to `Cc1ccsc1C(=CCCN1CCC[C@@H](C(=O)O)C1)c1sccc1C`, the Potency result is “inactive”. Regarding `CO/N=C1\CN(c2nc3c(cc2F)c(=O)c(C(=O)O)cn3C2CC2)CC1CN` (stereo not given), the Potency result was “inactive”. On the same count and under the same terms, the same measure for `N=c1nc(N2CCCCC2)cc(N)n1O`: “inactive”; for `NC[C@H](O)c1ccc(O)c(O)c1`: “inactive”; for `Cc1ccc(-n2[nH]c(C)c(N=Nc3cccc(-c4cccc(C(=O)O)c4)c3O)c2=O)cc1C`: “inactive”. Same read-out and setting: the same measure for `C=CCN1CC[C@]23c4c5ccc(O)c4O[C@H]2C(=O)CC[C@@]3(O)[C@H]1C5`: “inactive”; for `COc1ccc(Cc2nccc3cc(OC)c(OC)cc23)cc1OC`: 7.94 µM (active). The same measure, in the same setting: the same measure for `CC(=O)Oc1ccccc1C(=O)Nc1ncc([N+](=O)[O-])s1`: “inactive”; for `Cc1c2oc3c(C)ccc(C(=O)N[C@@H]4C(=O)N[C@H](C(C)C)C(=O)N5CCC[C@H]5C(=O)N(C)CC(=O)N(C)[C@@H](C(C)C)C(=O)O[C@@H]4C)c3nc-2c(C(=O)N[C@@H]2C(=O)N[C@H](C(C)C)C(=O)N3CCC[C@H]3C(=O)N(C)CC(=O)N(C)[C@@H](C(C)C)C(=O)O[C@@H]2C)c(N)c1=O` (I: T[dV]P[Sar][NMeV] / II: T[dV]P[Sar][NMeV]; ester I:1-I:C, II:1-II:C; linker I:N-II:N via Actinocin(9to1)): “inactive”.

As for `CC(S)C(=O)NCC(=O)O` (stereo not given), the Potency result is “inactive”. Still for that read-out and setting: the same measure for `CC1Cc2ccccc2N1NC(=O)c1ccc(Cl)c(S(N)(=O)=O)c1` (stereo not given): “inactive”; for `CC[C@@H](CO)NC(=O)[C@@H]1C=C2c3cccc4[nH]cc(c34)C[C@H]2N(C)C1`: “inactive”; for `COc1ccc(C(CN(C)C)C2(O)CCCCC2)cc1` (stereo not given): “inactive”.

`Cc1ncc(CNC(=O)N(CCCl)N=O)c(N)n1`: the Potency entry was “inactive”. Regarding `NCC(CC(=O)O)c1ccc(Cl)cc1` (stereo not given), the activity change, negative = cytotoxicity is 1.92% [at 0.702 µM]. On to `C[C@H]1[C@H](NC(=O)/C(=N/OC(C)(C)C(=O)O)c2csc(N)n2)C(=O)N1S(=O)(=O)O` (stereo in doubt), for which the Potency result was “inactive”.

Turning to `CNCC(O)c1ccc(O)cc1` (stereo not given), the Potency entry was “inactive”. Turning to `Oc1ccccc1-c1ccccc1`, the Potency result was “inactive”. Still for that read-out and setting: in the case of `CS(=O)(=O)OCCCCOS(C)(=O)=O` it was “inactive”. Consider `CC(C)Oc1ccc2c(=O)c(-c3ccccc3)coc2c1`, for which the Potency result is “inactive”.

Consider `CC1=C(C(=O)O)N2C(=O)[C@@H](NC(=O)[C@H](N)c3ccccc3)[C@H]2SC1`, for which the Potency result is “inactive”. For the compound `COc1cc(Cc2cnc(N)nc2N)cc(OC)c1OC`, the Potency result was “inactive”.
